Test results from PubChem BioAssay.
For part of these data: Potency and affinity values are given separately. The source made the active and inactive calls. Unless noted, no rule for the calls is given here.

Key:
[1] = antimalarial activity against Dd2 strain (AID 2302;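 active = growth inhibition above 50% at the single 2 µM test dose, taken to imply half-maximal potency below 2 µM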;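 also: 0% = DMSO untreated growth and 100% = chloroquine plus artemisinin killed control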); details: P. falciparum Dd2 in RBCs, LDH growth readout, 72 h; at 2 µM; hits give high values
[2] = HepG2 cytotoxicity, primary screen, cytotoxicity control for P. falciparum antimalarial project, cell-based, ATP luminescence (AID 2303;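 active = inhibition above 50%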;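 also: 0% = DMSO wells and 100% = digitonin-killed cells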); details: HepG2 viability, 24-48 h, at 10 µM, hits give high values
[3] = target: L-lactate dehydrogenase (Plasmodium falciparum (isolate CDC / Honduras)) (UniProt Q27743); experiment: PfLDH activity inhibition – cell lysate, 3D7 strain, counter-screen for P. falciparum growth inhibition project (AID 2304);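 also: 0% = vehicle and 100% = reference inhibitor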; details: P. falciparum 3D7 crude extract, LDH APAD/NBT absorbance; at 2 µM; hits give high values
[4] = inhibition of 3D7 malaria parasite growth – strain 3D7 (AID 2306);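 also: 0% = DMSO wells and 100% = chloroquine plus artemisinin control wells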; details: P. falciparum 3D7 erythrocytic growth, LDH absorbance, 72 h; at 2 µM; hits give high values
[5] = target: Calcium-dependent protein kinase 1 (Plasmodium falciparum (isolate 3D7)) (UniProt P62344); experiment: PfCDPK1 kinase inhibitors, biochemical, TCAMS library (AID 1159585; cut-off not given, nearly all actives have IC50 up to about 0.98 µM;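 also: inhibitors leave more ATP so luminescence rises with inhibition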); details: recombinant PfCDPK1, Kinase-Glo ATP depletion luminescence
[6] = target: Plasmodium falciparum protein kinase 6 (PK6, PF3D7_1337100) (UniProt Q8IDW1); experiment: PfPK6 kinase inhibitors, biochemical, TCAMS library (AID 1159586); details: recombinant PfPK6, Kinase-Glo ATP depletion luminescence
[7] = target: Protein kinase 7 (PK7), Plasmodium falciparum 3D7 (PF3D7_0213400) (UniProt Q7YTF7); experiment: inhibition of Plasmodium PK7 catalytic activity – biochemical, TCAMS antimalarial set, Kinase-Glo luminescence (AID 1159587); details: recombinant PfPK7, Kinase-Glo ATP depletion luminescence
[8] = target: Calcium-dependent protein kinase 4 (Plasmodium falciparum (isolate 3D7)) (UniProt Q8IBS5); experiment: PfCDPK4 kinase inhibitors, biochemical, TCAMS library (AID 1159588; cut-off not given, nearly all actives have IC50 up to about 0.91 µM); details: recombinant PfCDPK4, Kinase-Glo ATP depletion luminescence
Chain of Calcium-dependent protein kinase 4 (Plasmodium falciparum (isolate 3D7)) (Q8IBS5 whole entry, looked up): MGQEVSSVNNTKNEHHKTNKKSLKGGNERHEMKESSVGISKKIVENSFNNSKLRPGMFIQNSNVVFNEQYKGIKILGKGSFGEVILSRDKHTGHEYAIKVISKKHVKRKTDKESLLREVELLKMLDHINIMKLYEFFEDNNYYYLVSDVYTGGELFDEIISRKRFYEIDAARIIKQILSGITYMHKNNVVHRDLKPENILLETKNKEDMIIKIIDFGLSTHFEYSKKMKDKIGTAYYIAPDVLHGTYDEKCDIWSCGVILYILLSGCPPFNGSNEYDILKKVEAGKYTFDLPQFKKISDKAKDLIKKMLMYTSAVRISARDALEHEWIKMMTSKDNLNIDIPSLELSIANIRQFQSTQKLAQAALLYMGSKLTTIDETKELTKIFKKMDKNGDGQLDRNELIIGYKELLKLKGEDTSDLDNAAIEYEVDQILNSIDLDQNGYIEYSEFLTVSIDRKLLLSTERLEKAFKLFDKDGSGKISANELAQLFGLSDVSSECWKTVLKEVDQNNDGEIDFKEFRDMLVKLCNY

Chain of Protein kinase 7 (PK7), Plasmodium falciparum 3D7 (PF3D7_0213400) (Q7YTF7 1-343): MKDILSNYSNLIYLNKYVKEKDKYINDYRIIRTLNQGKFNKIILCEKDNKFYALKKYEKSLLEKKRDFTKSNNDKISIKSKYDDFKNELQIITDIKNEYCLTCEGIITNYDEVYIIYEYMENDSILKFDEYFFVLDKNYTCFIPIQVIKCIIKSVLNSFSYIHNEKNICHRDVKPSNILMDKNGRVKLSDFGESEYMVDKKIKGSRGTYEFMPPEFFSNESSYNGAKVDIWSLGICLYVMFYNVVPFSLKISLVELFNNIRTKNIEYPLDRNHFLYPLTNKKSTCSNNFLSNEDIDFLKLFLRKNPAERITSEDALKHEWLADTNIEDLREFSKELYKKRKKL
Chain of L-lactate dehydrogenase (Plasmodium falciparum (isolate CDC / Honduras)) (Q27743 whole entry, looked up): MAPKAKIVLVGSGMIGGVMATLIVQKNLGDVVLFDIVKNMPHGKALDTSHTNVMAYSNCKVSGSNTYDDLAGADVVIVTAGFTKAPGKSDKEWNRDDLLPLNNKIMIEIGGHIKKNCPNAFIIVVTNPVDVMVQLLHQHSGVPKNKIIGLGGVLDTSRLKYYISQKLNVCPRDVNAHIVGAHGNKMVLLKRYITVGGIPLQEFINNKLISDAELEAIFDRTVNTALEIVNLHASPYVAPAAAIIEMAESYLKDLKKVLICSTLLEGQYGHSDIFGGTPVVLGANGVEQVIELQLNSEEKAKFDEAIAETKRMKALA
Chain of Plasmodium falciparum protein kinase 6 (PK6, PF3D7_1337100) (Q8IDW1 1-305): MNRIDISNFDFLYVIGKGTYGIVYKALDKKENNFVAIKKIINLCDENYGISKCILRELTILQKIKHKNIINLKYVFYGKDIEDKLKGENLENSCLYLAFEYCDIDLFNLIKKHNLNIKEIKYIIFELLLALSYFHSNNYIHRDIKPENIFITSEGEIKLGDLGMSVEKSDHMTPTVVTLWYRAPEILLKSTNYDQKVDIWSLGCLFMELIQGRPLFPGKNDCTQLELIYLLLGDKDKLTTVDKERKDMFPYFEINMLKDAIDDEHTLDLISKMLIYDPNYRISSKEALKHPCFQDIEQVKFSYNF
Chain of Calcium-dependent protein kinase 1 (Plasmodium falciparum (isolate 3D7)) (P62344 whole entry, looked up): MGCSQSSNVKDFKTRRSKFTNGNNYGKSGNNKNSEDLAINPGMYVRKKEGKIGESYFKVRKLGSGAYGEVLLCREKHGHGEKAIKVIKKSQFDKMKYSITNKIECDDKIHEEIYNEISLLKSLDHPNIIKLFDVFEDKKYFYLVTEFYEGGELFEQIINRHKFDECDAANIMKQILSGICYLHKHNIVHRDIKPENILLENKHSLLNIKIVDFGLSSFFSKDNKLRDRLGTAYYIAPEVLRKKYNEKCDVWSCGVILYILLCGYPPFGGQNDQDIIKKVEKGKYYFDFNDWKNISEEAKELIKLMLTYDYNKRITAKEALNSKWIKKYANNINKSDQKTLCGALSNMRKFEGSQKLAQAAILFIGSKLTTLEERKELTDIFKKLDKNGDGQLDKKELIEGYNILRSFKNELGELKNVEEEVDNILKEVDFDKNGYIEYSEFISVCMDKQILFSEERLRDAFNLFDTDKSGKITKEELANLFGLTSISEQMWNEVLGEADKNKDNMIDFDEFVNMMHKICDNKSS

Cc1cc2ncn(-c3nccc(NCc4cccnc4)n3)c2cc1C
inactive: inhibition [2] -2% | inhibition [3] -4% | outcome [5] | outcome [6] | outcome [7] | outcome [8]
active: growth inhibition [1] 98% | growth inhibition [4] 99%

NC(=O)c1cccc(Nc2nccc(Nc3ccc(Oc4cccc5ccccc45)cc3)n2)c1
active: growth inhibition [4] 94%
inactive: growth inhibition [1] 22% | inhibition [2] -10% | inhibition [3] 3% | outcome [5] | outcome [6] | outcome [7] | outcome [8]

c1ccc2c(Nc3ccc(Cc4ccc(Nc5c6ccccc6nc6ccccc56)cc4)cc3)c3ccccc3nc2c1
active: growth inhibition [1] 101% | inhibition [2] 93% | growth inhibition [4] 101%
inactive: inhibition [3] 7% | outcome [5] | outcome [6] | outcome [7] | outcome [8]

Cc1cc(C(=O)Nc2ccc(-c3ccccc3)cc2)no1
active: growth inhibition [1] 94% | growth inhibition [4] 90%
inactive: inhibition [2] 6% | inhibition [3] -3% | outcome [5] | outcome [6] | outcome [7] | outcome [8]

O=C(Nc1cccc(-c2ccc(-c3nc4ccc(C(F)(F)F)cc4[nH]3)s2)c1)c1cccnc1
inactive: inhibition [3] -3% | outcome [5] | outcome [6] | outcome [7] | outcome [8]
active: growth inhibition [1] 99% | inhibition [2] 74% | growth inhibition [4] 101%

CN1CCN(c2cc(NC(=O)Nc3ccc(-c4ccncc4)c(Cl)c3)ccc2Br)CC1
inactive: inhibition [2] 23% | inhibition [3] 2% | outcome [5] | outcome [6] | outcome [7] | outcome [8]
active: growth inhibition [1] 99% | growth inhibition [4] 101%

CC(C)(C)c1cc(NC2CC2)nc(-c2ccccn2)n1
inactive: inhibition [2] 7% | inhibition [3] -7% | outcome [5] | outcome [6] | outcome [7] | outcome [8]
active: growth inhibition [1] 79% | growth inhibition [4] 94%

COc1ccc2c(OC)ccc(CNCCCCCCNCc3ccc(OC)c4ccc(OC)cc34)c2c1
active: growth inhibition [1] 98% | inhibition [2] 100% | growth inhibition [4] 102%
inactive: inhibition [3] -3% | outcome [5] | outcome [6] | outcome [7] | outcome [8]

CCCCCCN1CCC(NCc2cccc(-n3ccnc3)c2)CC1
inactive: inhibition [2] 3% | inhibition [3] 5% | outcome [5] | outcome [6] | outcome [7] | outcome [8]
active: growth inhibition [1] 101% | growth inhibition [4] 103%

CC1Cc2ccccc2N1S(=O)(=O)c1cc(OCC(F)(F)F)ccc1OCC(F)(F)F (configuration not stated)
inactive: inhibition [2] 10% | inhibition [3] 0% | outcome [5] | outcome [6] | outcome [7] | outcome [8]
active: growth inhibition [1] 95% | growth inhibition [4] 96%

COc1cc(C(=O)Nc2cccc(-c3cn4cccc(C)c4n3)c2)cc(OC)c1OC
active: growth inhibition [1] 77% | growth inhibition [4] 99%
inactive: inhibition [2] -3% | inhibition [3] -1% | outcome [5] | outcome [6] | outcome [7] | outcome [8]

COc1ccc2nccc(NN=Cc3ccccc3[N+](=O)[O-])c2c1
inactive: inhibition [3] -2% | outcome [5] | outcome [6] | outcome [7] | outcome [8]
active: growth inhibition [1] 100% | inhibition [2] 67% | growth inhibition [4] 100%

COc1ccc(CNc2ccnc(-n3cnc4cc(C)c(C)cc43)n2)cc1Cl
active: growth inhibition [1] 100% | growth inhibition [4] 100%
inactive: inhibition [2] 6% | inhibition [3] -8% | outcome [5] | outcome [6] | outcome [7] | outcome [8]

Oc1ccc(Br)cc1-c1nc2ccc(Cl)cc2nc1-c1cc(Br)ccc1O
active: growth inhibition [1] 64% | growth inhibition [4] 100%
inactive: inhibition [2] -4% | inhibition [3] 5% | outcome [5] | outcome [6] | outcome [7] | outcome [8]

CCNc1cc(C(=O)N[C@@H](Cc2ccccc2)[C@H](O)CNC2(Cc3cccc(Cl)c3)CCC2)cc(N2CCCCS2(=O)=O)c1
inactive: inhibition [2] 22% | inhibition [3] 1% | outcome [5] | outcome [6] | outcome [7] | outcome [8]
active: growth inhibition [1] 83% | growth inhibition [4] 95%

Oc1cccc(Nc2ccnc3cc(-c4cc5ccccc5o4)ccc23)c1
active: growth inhibition [1] 71% | growth inhibition [4] 102%
inactive: inhibition [2] 9% | inhibition [3] -1% | outcome [5] | outcome [6] | outcome [7] | outcome [8]

COc1cc(Cn2ccc3c4c(N)nc(N)nc4ccc32)cc(OC)c1OC
active: growth inhibition [1] 97% | inhibition [2] 66% | growth inhibition [4] 94%
inactive: inhibition [3] 3% | outcome [5] | outcome [6] | outcome [7] | outcome [8]

OCCNc1nc(Nc2ccc(Cl)cc2)nc2ccccc12
active: growth inhibition [1] 99% | growth inhibition [4] 102%
inactive: inhibition [2] 30% | inhibition [3] -1% | outcome [5] | outcome [6] | outcome [7] | outcome [8]

c1ccc(-c2nnc(-c3ccccn3)nc2NC2CCCCC2)cc1
inactive: inhibition [3] 6% | outcome [5] | outcome [6] | outcome [7] | outcome [8]
active: growth inhibition [1] 80% | inhibition [2] 74% | growth inhibition [4] 97%

CN(C)CCOc1ccc(-c2cc(-c3ccncc3)c(-c3ccc(Cl)c(O)c3)o2)cc1
inactive: inhibition [2] 0% | inhibition [3] -5% | outcome [5] | outcome [6] | outcome [7] | outcome [8]
active: growth inhibition [1] 93% | growth inhibition [4] 99%

Cc1cc(=O)[nH]c(NC#N)n1
inactive: growth inhibition [1] 3% | inhibition [2] 8% | inhibition [3] 0% | outcome [5] | outcome [6] | outcome [7] | outcome [8]
active: growth inhibition [4] 99%

CCOc1ccc(C2CCN(CCCCNC(=O)c3ccc(NC(=O)c4ccc(Cl)cc4)cc3)CC2)c(OCC)c1
inactive: inhibition [2] 14% | inhibition [3] 0% | outcome [5] | outcome [6] | outcome [7] | outcome [8]
active: growth inhibition [1] 95% | growth inhibition [4] 101%

COc1ccc(O)c(C(=O)c2cc(C(=O)NC3CCCCC3)c(=O)n(C3CCCCC3)c2)c1
inactive: inhibition [2] 8% | inhibition [3] 3% | outcome [5] | outcome [6] | outcome [7] | outcome [8]
active: growth inhibition [1] 62% | growth inhibition [4] 99%

CCOc1cc(C(=O)Nc2ccc3nc(N4CCCCC4)cc(C)c3c2)cc(OCC)c1OCC
active: growth inhibition [4] 100%
inactive: growth inhibition [1] 2% | inhibition [2] 26% | inhibition [3] -6% | outcome [5] | outcome [6] | outcome [7] | outcome [8]

CCN(CC)CCCC(C)Nc1ccnc2ccc(OC)cc12 (configuration not stated)
inactive: growth inhibition [1] -3% | inhibition [2] 7% | inhibition [3] -2% | outcome [5] | outcome [6] | outcome [7] | outcome [8]
active: growth inhibition [4] 102%

O=C(NCC1CCC(CNCCCc2ccccc2)CC1)c1cc(Cl)cc(Cl)c1 (configuration not stated)
inactive: growth inhibition [1] 13% | inhibition [3] -1% | outcome [5] | outcome [6] | outcome [7] | outcome [8]
active: inhibition [2] 58% | growth inhibition [4] 89%

N#Cc1ccc2c(c1)CCN(CCCn1c(-c3ccc4ccccc4c3)nc3ccncc31)CC2
active: growth inhibition [1] 97% | growth inhibition [4] 102%
inactive: inhibition [2] 38% | inhibition [3] 4% | outcome [5] | outcome [6] | outcome [7] | outcome [8]

N#Cc1ccc2nc(-c3ccccc3)[nH]c2c1
inactive: growth inhibition [1] 1% | inhibition [2] 7% | inhibition [3] -1% | outcome [5] | outcome [6] | outcome [7] | outcome [8]
active: growth inhibition [4] 95%

O=C(Nc1cccc(C(F)(F)F)c1)c1ccc(S(=O)(=O)NCC2CCN(CC3CCCCC3)CC2)cc1
inactive: growth inhibition [1] 49% | inhibition [2] 24% | inhibition [3] -4% | outcome [5] | outcome [6] | outcome [7] | outcome [8]
active: growth inhibition [4] 100%

CN1CCN(CCCN(Cc2ccc(-c3ccc(CNCc4ccc5c(c4)OCO5)cc3)cc2)C(=O)CCC2CCCC2)CC1
inactive: inhibition [3] 8% | outcome [5] | outcome [6] | outcome [7] | outcome [8]
active: growth inhibition [1] 85% | inhibition [2] 55% | growth inhibition [4] 99%

O=C(NCCc1cccc(Cl)c1Cl)c1cnc(N2CCN(c3ccncc3)CC2)c(Cl)c1
inactive: inhibition [2] 47% | inhibition [3] 0% | outcome [5] | outcome [6] | outcome [7] | outcome [8]
active: growth inhibition [1] 99% | growth inhibition [4] 100%

CC[C@H](C)CNC(=O)c1cncc(-c2ccc(CNCCOc3ccccc3)cc2)c1
inactive: growth inhibition [1] 0% | inhibition [2] 7% | inhibition [3] 3% | outcome [5] | outcome [6] | outcome [7] | outcome [8]
active: growth inhibition [4] 90%

Cc1ccc(-c2nc3cc(NC(=O)c4ccc([N+](=O)[O-])o4)ccc3o2)cc1Cl
active: growth inhibition [1] 97% | growth inhibition [4] 102%
inactive: inhibition [2] 24% | inhibition [3] -3% | outcome [5] | outcome [6] | outcome [7] | outcome [8]

O=C(NCCN1CCC(c2ncc(-c3ccccc3)o2)CC1)c1ccc(NC(=O)c2ccc(Cl)cc2)cc1
inactive: inhibition [2] 32% | inhibition [3] -7% | outcome [5] | outcome [6] | outcome [7] | outcome [8]
active: growth inhibition [1] 80% | growth inhibition [4] 101%

O=C(Nc1cccc(Cl)c1Cl)NC1CCN(Cc2cccc(O)c2)CC1
active: growth inhibition [4] 98%
inactive: growth inhibition [1] 1% | inhibition [2] 1% | inhibition [3] -1% | outcome [5] | outcome [6] | outcome [7] | outcome [8]

Cc1cccc2[nH]c(-c3cccc(-c4cccc(NC(=O)c5csnn5)c4)c3)nc12
inactive: growth inhibition [1] 49% | inhibition [2] 10% | inhibition [3] 1% | outcome [5] | outcome [6] | outcome [7] | outcome [8]
active: growth inhibition [4] 98%

NC(=O)C1CCN(Cc2ccc(-c3cccc(-c4nc5ccc(F)cc5[nH]4)c3)cc2)CC1
active: growth inhibition [4] 90%
inactive: growth inhibition [1] 3% | inhibition [2] 10% | inhibition [3] -8% | outcome [5] | outcome [6] | outcome [7] | outcome [8]

Cc1[nH]c2ccccc2c(=O)c1[N+](=O)[O-]
inactive: growth inhibition [1] -2% | inhibition [2] 5% | inhibition [3] -5% | outcome [5] | outcome [6] | outcome [7] | outcome [8]
active: growth inhibition [4] 88%

CC(=O)Nc1ccccc1OCc1cc2cc(C(=O)N3CCC(N4C(=O)OCc5ccccc54)CC3)ccc2o1
inactive: inhibition [2] 34% | inhibition [3] -2% | outcome [5] | outcome [6] | outcome [7] | outcome [8]
active: growth inhibition [1] 98% | growth inhibition [4] 99%
